Reference: PubChem BioAssay (NCI)
This is part of a sample that, as a whole, favours compounds with a hit. Of some 83,000 tested, about 20% had one in any assay.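 In brief: 96-well plates, 48 h treatment, single concentration, percent growth endpoint.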 Values without a mark were called inactive. Activity calls are given as the source filed them. How the source made its calls: active means growth percent below 10; inactive means the rest.

Each molecule was assayed on CCRF-CEM leukemia (assay: NCI-60 one-dose screen, 48 h (100 = growth as untreated, 0 = no growth, -100 = all killed)). Conditions: 10 µM.

Going from O=C1/C(=C/c2ccc(O)cc2)Oc2ccc(Cl)cc21 to Cc1cc(Cl)ccc1Nc1nc(C(F)(F)F)ccc1C(=O)N/N=C/c1ccccc1Cl, the growth falls from 88.2% to 14.7%.

First: COc1cc(C(=O)n2nc(N)c3c(C)cc(C)nc32)cc(OC)c1OC
Second: CCc1nn2c(-c3cc(OC)c(OC)c(OC)c3)c(-c3cc(OC)c(OC)c(OC)c3)nc2s1
The growth of the first is lower: 57.6% for the first, 80.8% for the second.

Compared with C#Cc1ccc(-n2c(/C=C/c3cc(OC)c(OC)c(OC)c3)nc3ncccc3c2=O)cc1, COc1cc(C2C(C#N)=C(c3c[nH]c4ccccc34)Nc3nc(N)[nH]c(=O)c32)cc(OC)c1OC (stereo not drawn) is lower in growth: 55.9% for the first, 53.5% for the second.

Going from Oc1ccccc1-c1nnc(Cn2c(Cc3cccc4ccccc34)nc3ccccc32)o1 to COc1ccc(-c2nc(-c3nc4ccc(C)cc4[nH]3)c3ccccn23)cc1, the growth falls from 99.4% to 18.7%.

Compared with CCOc1nc(-c2ccccc2)cc2c(O)c(C(=O)NC(C)C)[nH]c(=O)c12, Cc1c(C(=O)N[C@H](CO)Cc2ccccc2)[nH]c2ccc(Cl)cc2c1=O is higher in growth: 58.2% for the first, 94.8% for the second.

First: S=c1c2ncccc2c(-c2ccccn2)nn1Cc1ccccn1
Second: CN1/C(=C\C(I)C(I)C2=[N+](C)c3ccccc3C2(C)C)C(C)(C)c2ccccc21 (stereo not drawn)
The growth of the first is higher: 84.2% for the first, 12.1% for the second.

Compared with Nc1cc(O)cc(O)c1, N#C/C(=C/c1cc([N+](=O)[O-])ccc1Cl)C(N)=O is lower in growth: 114% for the first, 63.1% for the second.

Going from COc1c(-c2c3sc(=O)[nH]c3nc3c2c(=O)[nH]n3C(C)C)cc2c(c1OC)OCO2 to CCOC(=O)C1=C(Nc2ccc(OC)cc2)C(N)=NC1=N, the growth falls from 95% to 15.8%.

Going from C/C=C\COc1cc(C)c(Cl)cc1Cl to CC(C)c1ncc(CO)n1Cc1c(Cl)cccc1Cl, the growth rises from 95% to 103%.

Compared with CCOC(=O)CNC(=O)Nc1ccc(Oc2ccc(NC(=O)NCC(=O)OCC)cc2)cc1, COc1ccc(NC(=O)c2sc3nc4c(cc3c2N)C(O)CCC4)cc1 (stereo not drawn) is higher in growth: 89.4% for the first, 101% for the second.

Going from NC(=O)C1CCCN(Cc2c[nH]c3ccccc23)C1 (stereo not drawn) to Clc1cc(Cl)c(OCCCCCCN2CCNCC2)c(Cl)c1, the growth falls from 106% to 10.7%.

Going from CC(=O)n1nc(C(=O)OC(C)(C)C)c2cc(F)c(F)cc21 to Cc1cc(C)c2nc(C)c(C)[n+]([O-])c2c1, the growth falls from 97.5% to 66%.

Going from CCCCCCCCCCCC(=O)NCCCN(C)C to CCN(CCCNC(=O)Cc1cc(=O)oc2cc(N(C)C)ccc12)CCNc1ccnc2cc(Cl)ccc12, the growth falls from 65% to 53.9%.

Going from CCN1CCN(c2nc(NNC(=O)c3cccc(OC)c3)nc(N3CCN(C(c4ccccc4)c4ccccc4)CC3)n2)CC1 to CCCCCC(=O)N1c2ccccc2NC2=C(C(=O)CC(c3ccc(OC)c(OC)c3)C2)C1c1ccc(C(F)(F)F)cc1 (stereo not drawn), the growth falls from 48.9% to 43.5%.

CCCCOCCOCCOCc1cc2c(cc1Br)OCO2 was tested, and the growth was 99.8%.

With COC(=O)[C@]12CC[C@@H](C)[C@H](C)[C@@H]1C1=CC[C@@H]3[C@@]4(C)C[C@@H](O)[C@H](O)[C@@](C)(CO)[C@@H]4[C@H](O)C[C@@]3(C)[C@]1(C)CC2 the growth was -43.7% (active).
With COc1cc(Cn2c(-c3ccccc3)c(Cl)c3c2-c2oncc2CC3)cc(OC)c1 the growth was 9.93% (active).
For c1ccc(COCC[P+](c2ccccc2)(c2ccccc2)c2ccccc2)cc1, the growth was 2.79% (active).
With CCCCCCCCCCCCCC[n+]1ccccc1 the growth was -42.2% (active).
For Cc1cc(C(C)(C)CC(C)(C)C)ccc1OCCOCC[N+](C)(C)Cc1ccccc1, the growth was -8.84% (active).
With COCCOC(=O)NC(=O)Nc1ccc(/C(=N/O)c2ccc(Cl)cc2)cc1 the growth was 8.24% (active).

The molecules below were run on MOLT-4 leukemia in the same assay as above. Conditions: 10 µM.

Compared with O=C1/C(=C/c2ccc(O)cc2)Oc2ccc(Cl)cc21, Cc1cc(Cl)ccc1Nc1nc(C(F)(F)F)ccc1C(=O)N/N=C/c1ccccc1Cl is lower in growth: 81.1% for the first, 41.2% for the second.

Going from COc1cc(C(=O)n2nc(N)c3c(C)cc(C)nc32)cc(OC)c1OC to CCc1nn2c(-c3cc(OC)c(OC)c(OC)c3)c(-c3cc(OC)c(OC)c(OC)c3)nc2s1, the growth rises from 36% to 95.9%.

First: C#Cc1ccc(-n2c(/C=C/c3cc(OC)c(OC)c(OC)c3)nc3ncccc3c2=O)cc1
Second: COc1cc(C2C(C#N)=C(c3c[nH]c4ccccc34)Nc3nc(N)[nH]c(=O)c32)cc(OC)c1OC (stereo not drawn)
The growth of the first is lower: 65.2% for the first, 98.2% for the second.

First: Oc1ccccc1-c1nnc(Cn2c(Cc3cccc4ccccc34)nc3ccccc32)o1
Second: COc1ccc(-c2nc(-c3nc4ccc(C)cc4[nH]3)c3ccccn23)cc1
The growth of the first is higher: 90.9% for the first, 40.4% for the second.

Going from COc1ccc(-c2nc(SCC(=O)c3ccc(Br)cc3)[nH]c(=O)c2C#N)cc1 to COc1ccc(C2C=C(c3ccc(Cl)c(Cl)c3)N=C3SC(C)=CN32)cc1 (stereo not drawn), the growth falls from 96.8% to 79.5%.

Compared with CCOc1nc(-c2ccccc2)cc2c(O)c(C(=O)NC(C)C)[nH]c(=O)c12, Cc1c(C(=O)N[C@H](CO)Cc2ccccc2)[nH]c2ccc(Cl)cc2c1=O is lower in growth: 99.1% for the first, 92.2% for the second.

Going from S=c1c2ncccc2c(-c2ccccn2)nn1Cc1ccccn1 to CCN1CCN(c2nc(NNC(=O)c3cccc(OC)c3)nc(N3CCN(C(c4ccccc4)c4ccccc4)CC3)n2)CC1, the growth falls from 93.3% to 23.8%.

Compared with Nc1cc(O)cc(O)c1, N#C/C(=C/c1cc([N+](=O)[O-])ccc1Cl)C(N)=O is lower in growth: 104% for the first, 87.1% for the second.

Compared with COc1c(-c2c3sc(=O)[nH]c3nc3c2c(=O)[nH]n3C(C)C)cc2c(c1OC)OCO2, CCOC(=O)C1=C(Nc2ccc(OC)cc2)C(N)=NC1=N is lower in growth: 94.5% for the first, 26% for the second.

Going from C/C=C\COc1cc(C)c(Cl)cc1Cl to CC(C)c1ncc(CO)n1Cc1c(Cl)cccc1Cl, the growth falls from 108% to 101%.

Going from CCOC(=O)CNC(=O)Nc1ccc(Oc2ccc(NC(=O)NCC(=O)OCC)cc2)cc1 to COc1ccc(NC(=O)c2sc3nc4c(cc3c2N)C(O)CCC4)cc1 (stereo not drawn), the growth falls from 107% to 92.8%.

Going from NC(=O)C1CCCN(Cc2c[nH]c3ccccc23)C1 (stereo not drawn) to CCCCCC(=O)N1c2ccccc2NC2=C(C(=O)CC(c3ccc(OC)c(OC)c3)C2)C1c1ccc(C(F)(F)F)cc1 (stereo not drawn), the growth falls from 99.2% to 37%.

First: CC(=O)n1nc(C(=O)OC(C)(C)C)c2cc(F)c(F)cc21
Second: Cc1cc(C)c2nc(C)c(C)[n+]([O-])c2c1
The growth of the first is higher: 95% for the first, 83.1% for the second.

Going from CCCCCCCCCCCC(=O)NCCCN(C)C to CCN(CCCNC(=O)Cc1cc(=O)oc2cc(N(C)C)ccc12)CCNc1ccnc2cc(Cl)ccc12, the growth falls from 88.9% to 44.4%.

For CCCCOCCOCCOCc1cc2c(cc1Br)OCO2, the growth was 92.3%.

For COC(=O)[C@]12CC[C@@H](C)[C@H](C)[C@@H]1C1=CC[C@@H]3[C@@]4(C)C[C@@H](O)[C@H](O)[C@@](C)(CO)[C@@H]4[C@H](O)C[C@@]3(C)[C@]1(C)CC2, the growth was -51.9% (active).
With COc1cc(Cn2c(-c3ccccc3)c(Cl)c3c2-c2oncc2CC3)cc(OC)c1 the growth was 5.45% (active).
c1ccc(CNc2nc(Nc3ccc(-c4nc5ccccc5[nH]4)cc3)c3cn[nH]c3n2)cc1 was tested, and the growth was -39.7% (active).
In the case of c1ccc(COCC[P+](c2ccccc2)(c2ccccc2)c2ccccc2)cc1, the growth is reported as -10.1% (active).
In the case of CN1/C(=C\C(I)C(I)C2=[N+](C)c3ccccc3C2(C)C)C(C)(C)c2ccccc21 (stereo not drawn), the growth is reported as -12.5% (active).
With CCCCCCCCCCCCCC[n+]1ccccc1 the growth was -51.9% (active).
With Clc1cc(Cl)c(OCCCCCCN2CCNCC2)c(Cl)c1 the growth was -9.72% (active).
For Cc1cc(C(C)(C)CC(C)(C)C)ccc1OCCOCC[N+](C)(C)Cc1ccccc1, the growth was -39.6% (active).
For COCCOC(=O)NC(=O)Nc1ccc(/C(=N/O)c2ccc(Cl)cc2)cc1, the growth was 9.91% (active).
